From PubChem BioAssay AID489028 (Sanford-Burnham Center for Chemical Genomics, 2010)
About 5,600 (56%) of roughly 10,000 compounds were called active. So high a share suggests a set chosen from earlier hits. Not all results are given here. A number with no mark means an inactive call. No stated cut-off is given here; in the data, active means inhibition above about 40%; inactive means the rest.

Target: Protein Mdm4 (Homo sapiens) + E3 ubiquitin-protein ligase Mdm2 (Homo sapiens) (UniProt O15151+Q00987)
Test: Mdm2-MdmX complex disruptors, retested hits, confirmation, luminescence, single concentration (AID 489028)
Details: Mdm2-MdmX binding, luminescent assay; at 8 µM; stronger effect = higher value

Sequence of Protein Mdm4 (Homo sapiens) + E3 ubiquitin-protein ligase Mdm2 (Homo sapiens) (O15151 whole entry, looked up): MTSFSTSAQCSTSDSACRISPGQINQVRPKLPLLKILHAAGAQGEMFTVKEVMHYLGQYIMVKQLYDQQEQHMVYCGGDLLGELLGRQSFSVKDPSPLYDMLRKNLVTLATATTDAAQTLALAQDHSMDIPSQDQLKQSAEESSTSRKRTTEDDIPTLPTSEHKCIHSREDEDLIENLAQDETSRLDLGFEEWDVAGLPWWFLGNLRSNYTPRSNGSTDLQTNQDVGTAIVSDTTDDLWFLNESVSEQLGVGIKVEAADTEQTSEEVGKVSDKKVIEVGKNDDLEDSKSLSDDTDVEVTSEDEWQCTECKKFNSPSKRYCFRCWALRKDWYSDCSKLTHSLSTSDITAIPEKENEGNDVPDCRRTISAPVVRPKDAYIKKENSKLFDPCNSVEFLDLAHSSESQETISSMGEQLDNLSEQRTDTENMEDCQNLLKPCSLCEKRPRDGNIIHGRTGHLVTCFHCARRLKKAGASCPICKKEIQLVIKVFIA
Sequence of Protein Mdm4 (Homo sapiens) + E3 ubiquitin-protein ligase Mdm2 (Homo sapiens) (Q00987 whole entry, looked up): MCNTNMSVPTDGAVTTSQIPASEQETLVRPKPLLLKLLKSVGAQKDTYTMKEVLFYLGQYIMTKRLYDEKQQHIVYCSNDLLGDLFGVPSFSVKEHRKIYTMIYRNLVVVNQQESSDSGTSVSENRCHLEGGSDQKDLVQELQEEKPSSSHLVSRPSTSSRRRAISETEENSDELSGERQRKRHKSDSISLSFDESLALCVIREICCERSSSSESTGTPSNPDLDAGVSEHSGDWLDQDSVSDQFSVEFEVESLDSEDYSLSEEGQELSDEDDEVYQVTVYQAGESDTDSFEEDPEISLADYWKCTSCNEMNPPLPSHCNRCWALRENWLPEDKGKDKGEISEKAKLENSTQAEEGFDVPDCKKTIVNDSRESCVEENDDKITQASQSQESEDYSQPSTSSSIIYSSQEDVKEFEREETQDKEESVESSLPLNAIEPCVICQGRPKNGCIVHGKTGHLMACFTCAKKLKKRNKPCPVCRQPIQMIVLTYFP

Row | Structure (SMILES) | inhibition
1 | Cc1nnc(N/N=C/c2ccccn2)[nH]c1=O | 86.6% (active)
2 | O=C(/C=C/c1ccccc1)Nc1nnc(SCC(=O)c2ccc3ccccc3c2)s1 | 2.95%
3 | COc1cccc(-c2nnc(NC(=O)c3ccc(S(=O)(=O)N(CC(C)C)CC(C)C)cc3)o2)c1 | 52.3% (active)
4 | CCOc1ccccc1NC(=O)Cn1nnc(C(=O)NCc2cccs2)c1N | 52.7% (active)
5 | CCCCCCCCCCOC(=O)Cn1c(COc2cccc(OC)c2)[n+](C)c2ccccc21 | 53% (active)
6 | NC(N)=Nc1nc(-c2ccccc2)c2cc(Cl)ccc2n1 | 59.5% (active)
7 | CCN1/C(=C\c2ccc3ccccc3[n+]2CC)Sc2cc(C)ccc21 | 78.1% (active)
8 | COc1ccccc1N1CCN(c2ncnc3sc(C)c(-c4ccccc4)c23)CC1 | 25.6%
9 | Cc1ccc(-c2cccc([C@H]3[C@@H]4C=CC[C@@H](C)[C@@H]4C(=O)N3Cc3ccccc3)c2)cc1 | -5.3%
10 | O=C(COc1ccccc1F)Nc1nc(-c2ccccn2)cs1 | 53.6% (active)
11 | COC(=O)C1=CN(C)C=C(C(=O)OC)C1c1ccc(Cl)cc1Cl | 3.05%
12 | COc1ccc(CCn2c(=N)c(C(=O)NCC3CCCO3)cc3c(=O)n4cccc(C)c4nc32)cc1OC (stereo not given) | 48.1% (active)
13 | Cc1ccc(-c2nc3ccccc3[nH]2)cc1NC(=O)c1sc2ccccc2c1Cl | 57.4% (active)
14 | FC(F)(F)c1nnc2c3ccccc3c(Cl)nn12 | 47% (active)
15 | COc1ccccc1C(=O)NC(=S)NC12CC3CC(CC(C3)C1)C2 | 21.8%
16 | O=C(NNc1ccccc1Cl)C(O)(c1cccc(C(F)(F)F)c1)c1cccc(C(F)(F)F)c1 | 36.2%
17 | CN1CCN(C2Cc3ccc(Cl)cc3Sc3ccc(F)cc32)CC1 (stereo not given) | 27.8%
18 | COc1ccc(C(=O)NC(=S)NNC(=O)CCc2ccccc2)cc1 | 4.55%
19 | Cc1c(/C=N\NC(=O)c2cc3ccccc3o2)c2ccccc2n1C | 54.4% (active)
20 | CCOC(=O)Nc1ccc2c(c1)N(C(=O)CCCl)c1ccccc1[S@]2=O | 41.2% (active)
21 | Cc1cc(C)cc(NC(=O)Cn2cnc3c(nnn3Cc3ccc(F)cc3)c2=O)c1 | 27.3%
22 | Cc1cccc(CN2CCC(CNC(=O)Nc3ccc(F)c(Cl)c3)CC2)c1 | 36%
23 | CCOc1ccc(S(=O)(=O)Nc2cccc(C(=O)NCC3(N4CCCCC4)CCCCC3)c2)cc1 | 78.6% (active)

Row | Structure (SMILES) | inhibition
24 | CC(=O)c1ccc(S(=O)(=O)N2CCN(C(=O)/C=C/c3ccc4ccccc4n3)CC2)cc1 | 71.5% (active)
25 | CC1=C(C)CC(C(=O)NNC(=O)c2ccccc2O)C(C(=O)O)C1 (stereo not given) | 38.8%
26 | CC[C@]1(C(=O)OC)[C@H]2C(=O)N(Cc3ccccc3)C(=O)[C@H]2[C@H]2CN=C(SCc3ccc(C#N)cc3)N21 | 98.8% (active)
27 | O=[N+]([O-])c1ccc(Oc2ccc(F)cc2Br)c2ccncc12 | 53.5% (active)
28 | CC(C)(C)OC(=O)N1CCC(NC(=O)c2[nH]cnc2C(=O)N[C@@H](Cc2ccccc2)C(=O)OCc2ccccc2)CC1 | -8%
29 | Cc1ccccc1NC(=O)CSc1nc2ccc(Nc3nc(N4CCOCC4)nc(N4CCOCC4)n3)cc2s1 | 35.7%
30 | CC(C)c1cc(C(=O)N/N=C/C(Br)=C/c2ccccc2)n[nH]1 | 35.2%
31 | OCCNc1nc(Nc2ccc(Cl)c(Cl)c2)nc2ccccc12 | 69.5% (active)
32 | CN(c1ccc2nc3ccccc3c(=O)n2n1)C1CCCCC1 | 89.9% (active)
33 | c1ccc(C2CCC(N3CCC(N4CCCCC4)CC3)CC2)cc1 (stereo not given) | 86.5% (active)
34 | O=C1[C@H]2[C@@H](c3ccc(F)cc3)N3C(=O)N(c4ccc(C(F)(F)F)cc4)C(=O)[C@@]3(Cc3ccccc3)[C@H]2C(=O)N1C1CCCCC1 | 100% (active)
35 | O=C(NC(Nc1nc2ccc([N+](=O)[O-])cc2s1)(C(F)(F)F)C(F)(F)F)c1ccccc1 | 98.5% (active)
36 | COC(=O)c1ccc(NC(=O)c2cc(Cl)ccc2OC)cc1 | 3.8%
37 | CCOc1cc2[nH]c(=S)n(Cc3ccc(C(=O)N4CCN(C)CC4)cc3)c(=O)c2cc1OCC | -2.8%
38 | CCCCNC(=O)C(C)N(CCN(C)C)C(=O)CCCCCN1C(=O)NC(c2ccc(Cl)cc2)C(C(=O)OCc2ccccc2)=C1C (stereo not given) | 49.5% (active)
39 | CCN(CCCNC(=O)c1ccc2c(c1)NC(=O)CN2C)c1cccc(C)c1 | 20.2%
40 | CCOC(=O)c1cc(NC(=O)c2ccc(Cl)cc2)c(=O)oc1-c1ccccc1 | 35.2%
41 | Cc1cc(C(=O)NC2CCCc3c2cnn3-c2cccc(C)c2C)c(C)o1 (stereo not given) | 61.6% (active)
42 | COc1c(C)c2c(c(O)c1C/C=C(\C)CCC(=O)O)C(=O)OC2 | 80.7% (active)
43 | Cc1nn(-c2ccccc2)c2sc(C(=O)N(Cc3ccco3)C(C)C(=O)NC(C)(C)C)cc12 (stereo not given) | 12.8%
44 | O=C(Nc1ccncc1)c1c(F)cccc1F | 61.9% (active)
45 | CC(C)n1cnc2c(Nc3cccc(Cl)c3)nc(N(CCO)CCCO)nc21 | 60.8% (active)
